# MsrA inhibitor – bovine MsrA enzyme inhibitors, primary screen, biochemical, absorbance, HTS; inhibition, % at 15.5 µM; Methionine sulfoxide reductase A (Bos taurus); purified bovine MsrA, absorbance read-out; 360,000 tested, 0.75% active; AID 651718, 2012; in the data active means inhibition above about 4.5%
# PKA-R2B act – activators of PKA-R2B holoenzyme, primary screen, biochemical, fluorescence polarization, Cy5-IP20, human. cAMP-dependent protein kinase catalytic subunit beta (Homo sapiens) + cAMP-dependent …. activation, % at 11.4 µM. AID 504700, 2011. PKA-R2B holoenzyme dissociation; R2B truncated from residue 108, S112A mutant; 0% DMSO only, 100% 113 µM cGMP. 340,000 tested, 0.079% active;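 active means activation above a cutoff set at the mean over all compounds plus 3 SD, cut at about 18% in these data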;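 further: higher means more holoenzyme dissociation and a rise in polarization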
# Target sequence (P31323 whole entry, looked up, other chains not shown, the tested form may be a part): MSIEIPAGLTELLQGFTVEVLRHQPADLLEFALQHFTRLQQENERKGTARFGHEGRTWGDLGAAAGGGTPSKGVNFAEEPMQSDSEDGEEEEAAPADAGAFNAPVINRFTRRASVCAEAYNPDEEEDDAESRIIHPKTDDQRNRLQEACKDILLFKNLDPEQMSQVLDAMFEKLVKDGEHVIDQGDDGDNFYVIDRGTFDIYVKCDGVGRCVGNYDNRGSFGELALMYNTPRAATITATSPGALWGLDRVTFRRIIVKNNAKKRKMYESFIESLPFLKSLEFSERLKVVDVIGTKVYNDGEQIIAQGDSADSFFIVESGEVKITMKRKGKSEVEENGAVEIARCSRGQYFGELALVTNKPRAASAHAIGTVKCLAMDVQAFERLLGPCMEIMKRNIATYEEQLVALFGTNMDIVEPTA
# MsrA act – bovine MsrA enzyme activators, primary screen, biochemical, absorbance, HTS; Methionine sulfoxide reductase A (Bos taurus); activation, % at 10.6 µM; purified bovine MsrA, absorbance read-out; AID 602163, 2012; 360,000 tested, 0.3% active; in the data active means activation above about 7.5%
# PKA-R1A act – activators of PKA-R1A holoenzyme, primary screen, biochemical, fluorescence polarization, Cy5-IP20, bovine R1A, mouse PKAc | cAMP-dependent protein kinase type I-alpha regulatory subunit (Bos taurus) + … | PKA-R1A dissociation; scaled: DMSO 0%, 113 µM cGMP 100% | activation, % at 11.4 µM | 340,000 tested, 0.083% active;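 active means percent activation above the mean of all tested compounds plus 3 SD, cut at about 19% in these data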;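 further: higher means more PKAc released from R1A so a rise in polarization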
# Mot1-301 SUMO – yeast Mot1-301 growth rescue at high temperature, primary screen, SUMOylation pathway inhibitor project, S. cerevisiae, ATP luminescence, 38.5C; S. cerevisiae Mot1-301 growth rescue; percent above DMSO median, 100 means doubled; growth rescue, % at 18.8 µM; 320,000 tested, 1% active; AID 2716, 2010;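 active means every valid replicate shows activation above 250% relative to neutral control wells; inactive means the rest, any valid replicate at or below 250%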
# MsrA act confirm – bovine MsrA activators, retest, confirmation, biochemical, absorbance, HTS | AID 602270, 2012 | activation, % at 10.6 µM | 1,000 tested, 12% active | shares compounds with MsrA act | purified bovine MsrA, absorbance read-out; in the data active means activation above about 4%;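 further: enzyme coupled to thioredoxin and thioredoxin reductase with NADPH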
# Numbers stand for hits; . = inactive; / = no result given. Hits are enriched below; roughly 2% of the tested compounds scored in any of these assays.
SMILES,MsrA inhibitor,PKA-R2B act,MsrA act,PKA-R1A act,Mot1-301 SUMO,MsrA act confirm
CC1=C(C)CS(=O)N(c2ccc(S(N)(=O)=O)cc2)C1 (stereo not given),.,.,7.8,.,/,.
COc1ccccc1CNC(=O)CCNC(=O)Cn1cnc2ccccc2c1=O,.,.,8.8,.,.,.
CC1(C)Oc2nc3ccccc3n2/C1=C\C#N,.,.,8.0,.,.,.
COC(=O)[C@]12C[C@H](CC(=O)N3CCOCC3)C(=O)N(CCC3=CCCCC3)C1=C[C@H](C(C)(C)C)O[C@@H]2C,.,/,/,/,/,/
CCCCOC(=O)CCn1c(=S)oc2ccccc21,.,.,21,.,.,.
O=C(CCSc1ccc(Cl)cc1)NN=C1CCCCCC1,.,.,.,.,.,/
O=C(COC(=O)Cc1ccccc1F)Nc1ccc2c(c1)OCCO2,.,.,11,.,.,.
Cn1ncc2c(=O)n(CC(=O)NC34CC5CC(CC(C5)C3)C4)cnc21,.,.,9.0,.,.,.
CCCCN1C(=O)NC(NC(=O)c2ccco2)(C(F)(F)F)C1=O (stereo not given),.,.,.,.,.,/
Cc1cccc(S(=O)(=O)N2CCC[C@H]2C(=O)N2CCC[C@@H]2C(=O)NCc2ccccc2)c1,.,/,/,/,/,/
Cc1c(/C(O)=C2/C(=O)C(=O)N(CCN3CCOCC3)C2c2ccco2)cnn1-c1ccccc1 (stereo not given),.,.,.,.,/,/
Cc1cc(OCCCN2CCC(C(O)(c3ccccc3)c3ccccc3)CC2)ccc1Br,.,/,.,/,/,/
Cc1cc(=S)[nH]c(=S)[nH]1,.,.,10,.,.,8.2
Cc1cccc(N2CCN(C3=NC(=O)C(=C4CCCCC4)S3)CC2)c1,.,.,8.0,.,.,.
Cc1cccc(N=C2NC(=O)c3cc([N+](=O)[O-])ccc32)c1,.,.,7.8,.,.,.
CN(C(=O)CSc1nc2ccccc2o1)C1CCS(=O)(=O)C1 (stereo not given),.,.,.,.,.,/
N#Cc1ccc(S(=O)(=O)NC(=O)[C@H]2O[C@@H](n3ccc(=O)[nH]c3=O)[C@H](O)[C@@H]2O)cc1,.,/,/,/,/,/
COC(=O)C1=C(C)N(Cc2ccc(F)cc2)C(=S)NC1c1cccc(Br)c1 (stereo not given),.,/,/,/,/,/
CC(C)C[C@H]1CNC(=O)C(=O)N1C[C@@H]1CCCN1C[C@H](Cc1ccccc1)N1C[C@H](Cc2ccccc2)N(CC2CCCCC2)C(=O)C1=O,.,/,7.9,/,/,.
CN1CCN(C(c2ccccn2)c2cc(Cl)c3cccnc3c2O)CC1 (stereo not given),.,.,18.0,.,.,.
O=C(Nc1ccccc1Cl)N1CCN(c2ccc3nnc(-c4ccccc4)n3n2)CC1,/,.,17,.,.,.
C[C@H](CO)N1C[C@H](C)[C@@H](CN(C)C(=O)CCC(F)(F)F)OCc2cn(nn2)CCCC1=O,.,/,/,/,/,/
O=c1[nH]c(-c2ccccc2)cn1C1CCN(Cc2ccc(-c3nc4ccccc4nc3-c3ccccc3)cc2)CC1,.,/,/,/,/,/
CC(=O)Nc1cccc(OCCCNC(=O)c2ccc(C(C)(C)C)cc2)c1,.,/,.,/,.,/
Cc1ccc(C)c(N2CCN(S(=O)(=O)c3c(C(=O)N4CCCCC4)c(C)n(C)c3C)CC2)c1,.,.,8.2,.,.,.
SMILES,MsrA inhibitor,PKA-R2B act,MsrA act,PKA-R1A act,Mot1-301 SUMO,MsrA act confirm
COc1ccc(C2C(C(C)=O)=C(O)C(=O)N2CCc2c[nH]c3ccccc23)cc1OC (stereo not given),.,.,.,.,.,/
CCOc1ccc(N2C(=O)CC(Sc3nc(-c4cccs4)cc(C(F)(F)F)c3C#N)C2=O)cc1 (stereo not given),.,.,10,.,.,.
COC(=O)C1=C(C)N(Cc2ccc(C(F)(F)F)cc2)C(=NCc2ccccc2C(F)(F)F)NC1c1ccc(F)cc1 (stereo not given),.,/,/,/,/,/
CCN1CCN(C2=C(NS(=O)(=O)c3ccc(Br)cc3)C(=O)c3ccccc3C2=O)CC1,.,.,8.2,.,.,.
CC1CC(C(F)(F)F)n2ncnc2N1 (stereo not given),.,.,9.2,.,/,.
CC(C)COc1ccc(C/C(N)=N/n2cnnc2)cc1,.,.,8.0,.,.,.
Cc1ccc(C)c(N=Nc2ccc(O)c3ncccc23)c1,.,.,.,.,.,/
C=CCc1ccccc1OCC(O)CN1CCN(c2ccc(C)cc2)CC1 (stereo not given),.,.,9.3,.,.,.
CC(=O)N1C[C@@H](CN2C(=O)CCC2=O)[C@@H]2C[C@H]1c1ccccc1N2C,.,/,/,/,/,/
O=C1N/C(=N/O)S/C1=C/c1cccc([N+](=O)[O-])c1,.,.,.,.,.,/
Cn1ccsc1=NC(=O)c1ccc([N+](=O)[O-])o1,.,.,8.8,.,.,.
O=C(COC(=O)c1ccc(Cl)c(S(=O)(=O)N2CCN(c3ccc(F)cc3)CC2)c1)Nc1cccc(Cl)c1,.,.,11.7,.,.,.
COc1ccc(-c2c(C(=O)c3ccccc3)[nH]c(N)c2C(=O)NCCc2c[nH]c3ccccc23)cc1,.,/,/,/,/,/
C[C@@]12C(=O)Nc3cc(Cl)ccc3C(=O)N1[C@H]1c3cc(Cl)ccc3OC[C@@H]1[C@@H]2c1ccccc1,.,.,.,.,.,/
COC(=O)c1cc2c(c3c4ccccc4n(S(=O)(=O)c4ccc(OC)cc4)c13)C(=O)N(C)C2,.,/,/,/,/,/
COC(=O)C1=C(C)N(Cc2ccccc2C(F)(F)F)C(=NCc2ccc(C(F)(F)F)cc2)NC1c1cccc(F)c1 (stereo not given),.,/,/,/,/,/
CC1CCCN(CCCNC(=O)c2ccc(NC(=O)C3=CSCCO3)cc2)C1 (stereo not given),.,.,.,.,.,/
COC(=O)[C@H](NC(=O)c1cc(-c2ccccc2)nc2ccccc12)c1ccccc1,.,.,9.4,.,.,.
CN(CCN1CCc2ccccc2C1)Cc1nc(Cc2ccccc2F)no1,.,.,15,.,/,.
COc1cc(C(=O)N/N=C/c2sc(=O)n(-c3ccccc3)c2Cl)cc(OC)c1OC,.,.,.,.,.,/
FC(F)(F)c1cc(Oc2ccc(Cl)cc2)nc(-c2ccccn2)n1,.,.,.,.,.,/
COC(=O)C1=C(C)N(Cc2ccccc2C(F)(F)F)C(=NCc2ccc3c(c2)OCO3)NC1c1ccccc1 (stereo not given),.,/,/,/,/,/
Cc1nnc(N/N=C/c2ccccc2O)n1N,.,.,8.8,.,.,.
O=C(NCSc1ccnc(SCNC(=O)c2ccc(F)cc2)n1)c1ccc(F)cc1,.,.,8.5,.,.,.

# Compound activity: PubChem BioAssay, several laboratories
